Assay outcomes as filed in PubChem.
Sampled rows, rich in hits. Any-hit rate of the full collection: about 19%.
VP16 counter – Gal4-VP16 reporter inhibition counter-screen | Drosophila S2 Gal4-VP16 UAS-luciferase, luminescence, 20 h | Potency, µM (series often up to 53.6 µM), for inactives: at the top dose activity, negative = inhibition, actives largely listed as inhibitors | 3.5% of 310,000 active | AID 2546;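 note: Gal4-VP16 expression switched on by copper sulfate through the metallothionein promoter; nearly all actives have a fitted effect of over 50% in size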
TDP1 cell noCPT – qHTS for Inhibitors of human tyrosyl-DNA phosphodiesterase 1 (TDP1): qHTS in cells in absence of CPT. DT40 Tdp1-/- hTDP1 cells, no CPT, ATP luminescence, 48 h. Potency, µM (top dose mostly 46.2 µM), for inactives: top-dose activity change, negative = growth inhibition, usual class: inhibitors. 15% of 420,000 active. AID 686978, 2013; note: nearly all actives have a fitted effect of over 55% in size
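Compound effects on proliferation are scored in DT40 Tdp1-/-;hTDP1 cells in the absence of CPT. ATP levels (CellTiter-Glo luminescence) are recorded after a ≥48 hr, 37 °C incubation.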
RORgamma inh – ROR gamma (mouse) transcription inhibition; P51450; Drosophila S2 Gal4-RORgamma UAS-luciferase reporter, 20 h; Potency, µM (doses to about 53.6 µM), for inactives: at the top dose activity change, negative = inhibition, actives largely listed as inhibitors; 5.4% of 310,000 active; note: nearly all actives have a fitted effect of over 60% in size
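A Gal4/UAS one-hybrid system in insect cells: metallothionein-promoter Gal4–ROR gamma fusion plus Photinus luciferase reporter. Copper sulfate 700 uM final, 20 hr ambient incubation, luminescent detection after 10 min with reagent.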
TDP1 block – blocks human tyrosyl-DNA phosphodiesterase 1; Potency, µM (highest dose often 130 µM), inactives show at the top dose activity change, negative = inhibition, most hits filed as inhibitors; 0.28% of 350,000 active; recombinant TDP1, AlphaScreen DNA substrate cleavage; Q9NUW8; note: nearly all actives have a fitted effect of over 40% in size
Target sequence (Q9NUW8 whole entry, looked up): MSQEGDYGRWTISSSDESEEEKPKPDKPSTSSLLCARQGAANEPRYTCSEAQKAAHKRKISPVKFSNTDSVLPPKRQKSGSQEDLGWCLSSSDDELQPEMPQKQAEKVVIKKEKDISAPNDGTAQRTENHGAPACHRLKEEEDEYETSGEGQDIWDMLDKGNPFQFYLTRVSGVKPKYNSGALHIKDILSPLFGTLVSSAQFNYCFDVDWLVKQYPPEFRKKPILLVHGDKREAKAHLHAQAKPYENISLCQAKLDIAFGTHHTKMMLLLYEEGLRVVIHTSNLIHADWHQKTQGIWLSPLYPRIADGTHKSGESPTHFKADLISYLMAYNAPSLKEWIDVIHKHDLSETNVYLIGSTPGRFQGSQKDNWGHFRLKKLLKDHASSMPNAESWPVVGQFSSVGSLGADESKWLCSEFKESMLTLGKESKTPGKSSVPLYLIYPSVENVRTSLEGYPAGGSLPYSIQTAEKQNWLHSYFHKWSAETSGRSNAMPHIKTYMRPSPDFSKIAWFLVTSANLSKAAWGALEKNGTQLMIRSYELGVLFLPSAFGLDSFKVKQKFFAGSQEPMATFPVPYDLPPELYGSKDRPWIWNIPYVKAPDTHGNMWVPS
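Signal: AlphaScreen proximity between streptavidin donor and anti-FITC acceptor beads on intact substrate. Reaction: Tdp1 1 nM, substrate 15 nM final, 5 min RT after 15 min compound preincubation.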
DT40 TDP1 CPT – DT40-hTDP1 cell growth loss with CPT | 12% of 420,000 active | chicken DT40 Tdp1-/-;hTDP1 cells + 20 nM CPT, ATP luminescence, 48 h | Potency, µM (highest dose often 46.2 µM), inactives show top-dose activity change, negative = growth inhibition, most hits filed as inhibitors; note: nearly all actives have a fitted effect of over 55% in size
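Chicken DT40 Tdp1-/- cells complemented with human TDP1, 400 cells/well, exposed to compounds plus 20 nM camptothecin for at least 48 h at 37 C; viability read as ATP content by CellTiter-Glo luminescence.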
Active calls of the source: *; [ ] = dose if it differs, or a comment. Calls come from the whole dose curve; as a rule, active = well fitted curve in the direction sought with a large enough effect; inconclusive = small, poorly fitted or top-dose-only effect, or another doubt; inactive = no such curve, though single readings can be large; an effect the other way counts as inactive or inconclusive. % is set by controls: 0 for no effect and ±100 for the full control effect; potency is the fitted concentration of half-maximal effect.

How did COc1ccc(C[C@H]2COC(=O)[C@@H]2Cc2ccc(OC3OC(CO)C(O)C(O)C3O)c(OC)c2)cc1OC (some centres undefined) do in these assays?
VP16 counter: -16.9%; TDP1 cell noCPT: 20.6µM*; RORgamma inh: inconclusive; TDP1 block: -2.7%; DT40 TDP1 CPT: inconclusive

Results for CN1C(=O)c2c(C(=O)Nc3ccc(Oc4ccncc4)cc3)[nH]c(-c3ccccc3)c2C1=O ?
TDP1 cell noCPT: -16.2%; DT40 TDP1 CPT: 6.6%

How did O=C(CN1C(=O)c2ccc([N+](=O)[O-])cc2C1=O)Nc1nccs1 do in these assays?
VP16 counter: -16.8%; TDP1 cell noCPT: -3.2%; RORgamma inh: 4.7%; TDP1 block: 2.4%; DT40 TDP1 CPT: 3.1%

Results for O=C(Nc1cc(C(F)(F)F)ccc1Cl)C(Sc1nnc(-c2cccs2)o1)c1ccccc1 (centres undefined) ?
VP16 counter: inconclusive; TDP1 cell noCPT: -0.9%; RORgamma inh: 11.2µM*; TDP1 block: -2.7%; DT40 TDP1 CPT: -2.5%

How did O=C(Nc1ccc2nc(SCC(=O)N3CCCC3)sc2c1)c1ccc(Br)cc1 do in these assays?
TDP1 cell noCPT: inconclusive; TDP1 block: -0.5%; DT40 TDP1 CPT: -29.9%

Results for COc1cc(/C=N/Nc2nc(C)cc(=O)[nH]2)ccc1O ?
VP16 counter: 2.5%; TDP1 cell noCPT: 20.9%; RORgamma inh: -3.7%; DT40 TDP1 CPT: -1.4%

How did CC(=O)c1ccccc1C(=O)NCc1cccnc1 do in these assays?
VP16 counter: -1.9%; TDP1 cell noCPT: -29.0%; RORgamma inh: 11.5%; TDP1 block: 2.8%; DT40 TDP1 CPT: -2.6%

How did COc1ccc(NC(=O)c2cc(-c3ccc(F)cc3C)n[nH]2)cc1OC do in these assays?
TDP1 cell noCPT: inconclusive; DT40 TDP1 CPT: -19.4%

Results for FC(F)(F)c1cccc(NCc2n[nH]c(=S)n2C2CCCCC2)c1 ?
VP16 counter: -22.7%; TDP1 cell noCPT: 13µM*; RORgamma inh: 4.47µM*; TDP1 block: 1.2%; DT40 TDP1 CPT: inconclusive

How did Cc1ccc(NC(=O)c2ccccc2Cl)cc1-n1cnnn1 do in these assays?
VP16 counter: -4.1%; TDP1 cell noCPT: -9.6%; RORgamma inh: 9.7%; TDP1 block: -1.2%; DT40 TDP1 CPT: 3.2%

How did COc1ccc(-n2nc([N+](=O)[O-])c(=NCc3ccco3)n2O)cc1 do in these assays?
VP16 counter: -16.4%; TDP1 cell noCPT: -24.2%; RORgamma inh: -15.3%; TDP1 block: -8.1%; DT40 TDP1 CPT: 6.6%

Results for Cc1ccc(CNC(=O)CN(C)S(=O)(=O)c2ccc(Br)s2)cc1 ?
TDP1 cell noCPT: inconclusive; TDP1 block: -2.5%; DT40 TDP1 CPT: -14.5%

Results for COc1ccc(NS(=O)(=O)c2ccc3c(c2)OCCO3)cc1OC ?
VP16 counter: 7.08µM*; TDP1 cell noCPT: 5.8µM*; RORgamma inh: inconclusive; DT40 TDP1 CPT: 7.31µM*

How did Cc1ccc(-n2c(O)c(C=NC3CCS(=O)(=O)C3)c3ccccc3c2=O)c(C)c1 (centres undefined) do in these assays?
VP16 counter: -3.3%; TDP1 cell noCPT: inconclusive; RORgamma inh: -7.9%; TDP1 block: 2.6%; DT40 TDP1 CPT: 20.6µM*

Results for Cc1ccc(S(=O)(=O)CCSc2cccc(C(=O)O)c2)cc1 ?
VP16 counter: -17.7%; TDP1 cell noCPT: 11.6%; RORgamma inh: -5.9%; DT40 TDP1 CPT: 15.1%

What do the screens show for `COc1ccc(C(=O)Nc2ccc3nc(SCC(=O)N4CCOCC4)sc3c2)cc1`?
TDP1 cell noCPT: inconclusive; TDP1 block: 3.6%; DT40 TDP1 CPT: inconclusive

What do the screens show for `Cc1cccc(C)c1Nc1c(-c2ccccc2Cl)nc2cnccn12`?
TDP1 cell noCPT: 20.6µM*; TDP1 block: 0.0%; DT40 TDP1 CPT: inconclusive

How did Cc1cccc(-c2nnc(NC(=O)c3ccc(Cl)cc3)o2)c1 do in these assays?
VP16 counter: 1.41µM*; TDP1 cell noCPT: 10.3µM*; RORgamma inh: 1.41µM*; TDP1 block: 10.9%; DT40 TDP1 CPT: 11.6µM*

What do the screens show for `Cc1oc2c(cc(NS(=O)(=O)c3ccc(C(C)C)cc3)c3ccccc32)c1C(=O)O`?
VP16 counter: 5.6%; TDP1 cell noCPT: 19.0%; RORgamma inh: -0.4%; TDP1 block: -2.9%; DT40 TDP1 CPT: -15.6%

Results for COC(=O)C1=CN(c2ccc(Cl)cc2)C=C(C(=O)OC)C1c1ccc([N+](=O)[O-])cc1 ?
VP16 counter: -0.7%; TDP1 cell noCPT: -23.2%; RORgamma inh: -3.2%; TDP1 block: 5.5%; DT40 TDP1 CPT: inconclusive

What do the screens show for `CCC1CCc2sc(C(=O)NCC(c3ccccc3OC)N3CCCC3)cc2C1` (centres undefined)?
TDP1 cell noCPT: 20.6µM*; TDP1 block: 1.9%; DT40 TDP1 CPT: 16.4µM*

Results for Cc1cc(CN(C)C(=O)c2cc(COc3ccc(C)c(C)c3)on2)on1 ?
VP16 counter: 5.1%; TDP1 cell noCPT: -23.8%; RORgamma inh: 18.4%; TDP1 block: 0.0%; DT40 TDP1 CPT: -20.9%

Results for CCCCOc1ccc(C(C)NC(=O)CCS(=O)(=O)Cc2ccc(C)cc2)cc1 (centres undefined) ?
VP16 counter: -14.0%; TDP1 cell noCPT: inconclusive; RORgamma inh: inconclusive; TDP1 block: -2.8%; DT40 TDP1 CPT: -28.5%

How did COc1cc(C2C(C#N)=C(N)Oc3c2oc(CO)cc3=O)ccc1OC(C)C (centres undefined) do in these assays?
VP16 counter: -7.9%; TDP1 cell noCPT: 0.1%; RORgamma inh: -30.4%; TDP1 block: 5.1%; DT40 TDP1 CPT: 0.9%

Results for Cc1ccc2c(c1)c(C)cc[n+]2Cc1ccccc1 ?
VP16 counter: -4.3%; TDP1 cell noCPT: 2.91µM*; RORgamma inh: inconclusive; TDP1 block: 5.5%; DT40 TDP1 CPT: 2.59µM*

Results for Cc1ccc(SCC(=O)Nc2ccc(F)cc2[N+](=O)[O-])cc1C ?
VP16 counter: -5.9%; TDP1 cell noCPT: -26.2%; RORgamma inh: 25.2%; TDP1 block: 7.9%; DT40 TDP1 CPT: 22.1%

Results for CC(C)Oc1ccc(CNC(=O)C2CCN(C(=O)c3sccc3-n3cccc3)CC2)cc1 ?
TDP1 cell noCPT: inconclusive; TDP1 block: 3.9%; DT40 TDP1 CPT: -17.6%

What do the screens show for `CCc1nc2c(OCC=C(C)C)cccn2c1N(C)C(=O)c1ccccc1F`?
TDP1 cell noCPT: 0.82µM*; DT40 TDP1 CPT: 0.731µM*
